The values that follow come from PubChem BioAssay (Tox21).

Test [1] in a line: qHTS RealTime-Glo MT Cell Viability Assay in HepG2 cells - 8 hour (AID 1224873). Also: nearly all actives have a fitted effect of over 55% in size. The essentials: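 HepG2 cells (600/well) mixed with RealTime-Glo MT reagent, settled 5 h at 37 C/5% CO2 before compound addition. Nonlytic NanoLuc luminescence from viable-cell prosubstrate reduction read repeatedly during 40 h treatment at 37 C.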
Test [2] can be described thus: qHTS RealTime-Glo MT Cell Viability Assay in HEK293 cells - 40 hour (AID 1224874). Also: nearly all actives have a fitted effect of over 50% in size. Also: potency is read from the fitted curve at half-maximal effect. The conditions noted are these: RealTime-Glo luminescence; max response: stronger effect = lower value. The essentials:
(§1)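 Measured as luminescence from the same continuously cultured HEK293 wells at successive time points (0, 8, 16, 24, 32, 40 h) after compound addition. Reagent present from seeding; dosing at 5 h; incubation 37 C.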

Test [3] in a line: A CellTox Green Cytotoxicity Assay to monitor cytotoxicity in HEK293 cells - 24 hour (AID 1224875). Also: series mostly up to about 77 µM; nearly all actives have a fitted effect of over 45% in size. The essentials: (§2)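 Homogeneous no-lysis format: HEK293 cell suspension mixed with CellTox Green reagent, seeded, incubated 5 h at 37 C/5% CO2, then dosed by pintool with compound in DMSO.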
Test [4] is described as follows: A CellTox Green Cytotoxicity Assay to monitor cytotoxicity in HepG2 cells - 16 hour (AID 1224876). Also: nearly all actives have a fitted effect of over 45% in size. Also: potency is read from the fitted curve at half-maximal effect. The essentials:
(§3)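 Fluorescent DNA-binding dye, 600 HepG2 cells/well, 5 h preincubation then compound in DMSO; same plates read at 0–40 h, 37 C.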

The nature of test [5]: qHTS RealTime-Glo MT Cell Viability Assay in HepG2 cells - 32 hour (AID 1224877). Also: nearly all actives have a fitted effect of over 55% in size. An outline of the steps: (§4)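 Real-time, nonlytic viability: 600 HepG2 cells/well mixed with NanoLuc enzyme plus prosubstrate; 5 h settle, compound (DMSO) added by pintool; luminescence monitored over 40 h at 37 C.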
Test [6] in a line: A CellTox Green Cytotoxicity Assay to monitor cytotoxicity in HepG2 cells - 24 hour (AID 1224878). Also: nearly all actives have a fitted effect of over 45% in size. Also: potency is read from the fitted curve at half-maximal effect. An outline of the steps:
as §3

The nature of test [7]: A CellTox Green Cytotoxicity Assay to monitor cytotoxicity in HepG2 cells - 40 hour (AID 1224879). Also: nearly all actives have a fitted effect of over 40% in size. Also: potency is read from the fitted curve at half-maximal effect. The essentials: as §3
A short description of test [8]: qHTS RealTime-Glo MT Cell Viability Assay in HEK293 cells - 0 hour (AID 1224880). Also: top concentration of the series differs between compounds; nearly all actives have a fitted effect of over 45% in size. The essentials: as §1
The nature of test [9]: A CellTox Green Cytotoxicity Assay to monitor cytotoxicity in HEK293 cells - 32 hour (AID 1224881). Also: nearly all actives have a fitted effect of over 40% in size. An outline of the steps: as §2
Test [10] is described as follows: A CellTox Green Cytotoxicity Assay to monitor cytotoxicity in HepG2 cells - 0 hour (AID 1224882). Also: nearly all actives have a fitted effect of over 35% in size. The essentials: as §3
The nature of test [11]: A CellTox Green Cytotoxicity Assay to monitor cytotoxicity in HepG2 cells - 32 hour (AID 1224883). Also: nearly all actives have a fitted effect of over 50% in size. Also: potency is read from the fitted curve at half-maximal effect. The essentials: as §3
A short description of test [12]: A CellTox Green Cytotoxicity Assay to monitor cytotoxicity in HEK293 cells - 8 hour (AID 1224884). Also: nearly all actives have a fitted effect of over 35% in size. An outline of the steps:
as §2

Test [13] in a line: qHTS RealTime-Glo MT Cell Viability Assay in HepG2 cells - 16 hour (AID 1224885). Also: nearly all actives have a fitted effect of over 50% in size. The essentials: as §4
The nature of test [14]: qHTS RealTime-Glo MT Cell Viability Assay in HEK293 cells - 24 hour (AID 1224886). Also: nearly all actives have a fitted effect of over 50% in size. Also: potency is read from the fitted curve at half-maximal effect. An outline of the steps: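 Cells + reagent dispensed (600 cells/well, HEK293) → 5 h at 37 C/5% CO2 → 23 nL compound in DMSO pinned → 40 h at 37 C → luminescence read at 0, 8, 16, 24, 32, 40 h.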
A short description of test [15]: qHTS RealTime-Glo MT Cell Viability Assay in HEK293 cells - 8 hour (AID 1224887). An outline of the steps: as §1
Test [16] can be described thus: A CellTox Green Cytotoxicity Assay to monitor cytotoxicity in HEK293 cells - 16 hour (AID 1224888). Also: nearly all actives have a fitted effect of over 35% in size. The essentials:
as §2

Test [17] in a line: qHTS RealTime-Glo MT Cell Viability Assay in HepG2 cells - 0 hour (AID 1224889). Also: nearly all actives have a fitted effect of over 50% in size. An outline of the steps: as §4
Test [18] can be described thus: qHTS assay to identify small molecule antagonists of the estrogen receptor alpha (ER-alpha) signaling pathway using the BG1 cell line in the presence of 0.1 nM 17-beta-estradiol - cell viability counter screen (AID 1259241). Also: nearly all actives have a fitted effect of over 40% in size. Also: potency is read from the fitted curve at half-maximal effect. The essentials: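 VM7Luc4E2 cells (endogenous ER-alpha, 4×ERE-luciferase), hormone-starved 5 days in charcoal-stripped FBS, were treated with compounds plus 0.1 nM 17beta-estradiol for 22 hr at 37C; viability read in same wells as CellTiter-Fluor live-cell protease fluorescence.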

Test [19] can be described thus: qHTS assay to identify small molecule antagonists of the androgen receptor (AR) signaling pathway using the MDA cell line in the presence of 0.5 nM R1881 - cell viability counter screen (AID 1259242). Also: nearly all actives have a fitted effect of over 45% in size. The essentials: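 Human breast carcinoma MDA-kb2 cells, cultured without CO2, receive compounds alongside 0.5 nM (final) R1881 agonist. After 16 hr at 37C, viability is taken as live-cell protease signal.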

Test [20] can be described thus: A CellTox Green Cytotoxicity Assay to monitor cytotoxicity in HepG2 cells - 8 hour (AID 1224890). Also: nearly all actives have a fitted effect of over 45% in size. An outline of the steps: as §3

SMILES strings stand for the structures. “And” between values parts separate entries of the source, which are not always exact repeats. Equal entries are not always repeated. Inconclusive results are not listed. More than one record can exist for a structure, and the calls need not agree. The source made the active and inactive calls. Calls follow the shape of the dose curve; as a rule, active = well fitted curve in the direction sought with a large enough effect in the repeat runs; inconclusive = weak or mixed curves; inactive = no such curve, though single readings can be large; an effect the other way counts as inactive or inconclusive.
% is scaled to controls: 0 for no effect and ±100 for the full control effect.

Turning to `C[N+]1([O-])CCOCC1`, the Potency entry in test [1], in [3], in [4], in test [5], in [6] and in test [7] was “inactive” each time. Also, the Potency result in [8], in [9], in test [10], in [11], in test [12] and in test [13] was “inactive” in each case. Further, the Potency entry in test [14], in [15], in test [16], in [17], in test [18] and in test [19] was “inactive” each time. Besides, in test [2], the max response was 0.178% (inactive).
In the case of `CCCCC/C=C/CC1CC(=O)OC1=O` (stereo unspecified), the Potency result in test [1], in test [3], in [4], in test [5], in test [6] and in [7] was “inactive” throughout. Moreover, the Potency result in test [8], in test [9], in test [10], in [11], in test [12] and in [13] was “inactive” each time. In addition, the Potency entry in test [14], in [15], in test [17], in test [20], in test [18] and in [19] was “inactive” throughout. Further, the max response in [2] is 1.06% (inactive).
For the molecule `Nc1ccc2cc3ccccc3cc2c1`, the Potency result in [1], in [3], in test [4], in [5], in test [6] and in test [7] was “inactive” each time. The Potency result in [8], in test [9], in test [11], in test [12], in test [13] and in test [14] was “inactive” in each case. Moreover, the Potency entry in test [15], in test [16], in test [17], in test [20] and in [19] was “inactive” in each case. Also, the max response in test [2] is -15.8% (inactive) and 6.47% (inactive).
On to `NC(N)=Nc1nc(CSCC/C(N)=N/S(N)(=O)=O)cs1`, for which the Potency result in [1], in [3], in test [5], in [7], in [8] and in test [9] was “inactive” in each case. The Potency result in test [10], in [11], in [12], in test [13], in test [14] and in test [15] was “inactive” each time. The Potency entry in test [17], in test [20], in test [18] and in test [19] was “inactive” in each case. Moreover, the max response in test [2] is -7.2% (inactive) and 0.8% (inactive). In addition, the Potency in [4] was 4.36 µM (active) and inactive; in test [6], 3.89 µM (active) and inactive.
As to `O=C(Oc1ccccc1)c1ccccc1O`, the Potency entry in test [1], in [3], in test [4], in test [5], in test [6] and in test [7] was “inactive” in each case. Moreover, the Potency result in test [8], in test [9], in test [10], in [11], in [12] and in test [13] was “inactive” throughout. Further, the Potency result in test [14], in test [15], in [16], in test [17], in test [18] and in test [19] was “inactive” each time. In addition, in test [2], the max response was -18.8% (inactive) and -3% (inactive) and 3.05% (inactive).
Regarding `O`, the Potency entry in test [1], in test [3], in test [4], in test [5], in test [6] and in test [7] was “inactive” throughout. Also, the Potency entry in [8], in test [9], in test [11], in [12], in [13] and in [14] was “inactive” throughout. Further, the Potency result in test [15], in [16], in test [17], in test [20] and in test [19] was “inactive” in each case. The max response in test [2] is 0.569% (inactive) and 9.85% (inactive).
With `CCn1c2ccccc2c2cc(N)ccc21`, the Potency result in test [1], in [3], in test [4], in test [5], in test [6] and in [7] was “inactive” in each case. The Potency result in test [8], in test [9], in test [10], in test [11], in test [12] and in [13] was “inactive” throughout. The Potency result in test [14], in [15], in [17] and in test [20] was “inactive” in each case. Besides, the max response in test [2] was -18.5% (inactive) and -3.18% (inactive) and -13.8% (inactive).
Take `O=C(OCc1ccccc1)c1ccc(O)cc1`: the Potency entry in test [1], in test [3], in test [4], in [5], in test [6] and in test [8] was “inactive” each time. Also, the Potency result in [9], in test [12], in [13], in [14], in test [15] and in test [16] was “inactive” throughout. Further, the Potency result in test [17], in [20], in [18] and in test [19] was “inactive” each time. Further, the max response in test [2] was -24.2% (inactive). Also, the Potency in test [7] is 49 µM (active) and inactive; in [11], 49 µM (active) and inactive.
Take `CC1=C(C=O)C(C)(C)CC=C1`: the Potency entry in test [1], in [3], in [4], in test [5], in [6] and in [7] was “inactive” throughout. Further, the Potency entry in [8], in test [9], in test [11], in test [12], in test [13] and in test [14] was “inactive” in each case. Moreover, the Potency entry in [15], in test [16], in test [17] and in test [20] was “inactive” throughout. For the same molecule, the max response in test [2] was -1.02% (inactive).
Consider `CC[C@]1(O)C[C@@H]2CN(CCc3c([nH]c4ccccc34)[C@@](C(=O)OC)(c3cc4c(cc3OC)N(C)[C@H]3[C@@](O)(C(=O)OC)[C@H](OC(C)=O)[C@]5(CC)C=CCN6CC[C@]43[C@@H]65)C2)C1`, for which the Potency result in test [1], in test [3], in test [4], in [5], in test [6] and in [7] was “inactive” throughout. Moreover, the Potency entry in [8], in test [9], in test [10], in test [11], in [12] and in test [15] was “inactive” in each case. In addition, the Potency entry in test [16] and in test [17] was “inactive” throughout. The Potency was 15.1 nM (active) and 5.4 nM (active) in test [2]; 0.0043 µM (active) in test [14]; 1.88 µM (active) in [18].
For `Cc1occc(=O)c1OC(=O)C(C)C`, the Potency result in [1], in test [3], in test [4], in [5], in [6] and in test [7] was “inactive” in each case. The Potency entry in [8], in test [9], in test [10], in [11], in test [12] and in [13] was “inactive” throughout. For the same molecule, the Potency entry in [14], in test [15], in test [17], in test [20], in [18] and in test [19] was “inactive” each time. The max response in test [2] is -0.202% (inactive).
